In all, about 190,000 compounds went through this assay and about 810 (0.43%) were called active. The list comes from a sample in which actives are over-represented; it also holds similar structures and randomly drawn compounds. Values without a mark were called inactive. No stated cut-off is given here; in the data, active means inhibition above about 50%; inactive means the rest.

The target of the assay is Mannose-6-phosphate isomerase (Homo sapiens) (UniProt P34949). The assay is described as follows: MPI enzyme activity inhibition – biochemical, fluorescence intensity, coupled assay, primary screen (AID 1209).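 Further: plate controls were DMSO vehicle for no effect and wells lacking substrate for full effect.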 Particulars: purified PMI enzyme, at 20 µM, stronger effect = higher value.
Sequence of Mannose-6-phosphate isomerase (Homo sapiens) (P34949 whole entry, looked up): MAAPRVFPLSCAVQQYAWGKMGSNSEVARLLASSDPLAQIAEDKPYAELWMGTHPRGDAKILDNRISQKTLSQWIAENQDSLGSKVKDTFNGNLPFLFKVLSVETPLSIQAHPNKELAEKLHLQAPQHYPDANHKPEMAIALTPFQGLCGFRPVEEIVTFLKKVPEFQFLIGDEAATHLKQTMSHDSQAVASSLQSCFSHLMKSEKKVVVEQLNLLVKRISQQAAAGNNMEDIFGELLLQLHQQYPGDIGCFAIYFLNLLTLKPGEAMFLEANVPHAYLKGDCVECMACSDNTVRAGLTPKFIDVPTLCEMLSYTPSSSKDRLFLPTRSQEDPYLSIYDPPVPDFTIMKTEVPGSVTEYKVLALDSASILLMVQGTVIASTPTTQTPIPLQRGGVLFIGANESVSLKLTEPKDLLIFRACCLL
In general, inhibition refers to the relative decrease from the control value, in per cent. As for `CN(C)C(=O)N1CCC(C(=O)NCc2ccccc2Cl)CC1`, the inhibition was 3.2%.

For `CCCn1nnnc1NC(=O)c1cc(Cl)ccc1Cl`, the inhibition is 13.1%. Regarding `O=C1OC(Nc2ccc(F)cc2F)c2ccccc21` (stereo not given), the inhibition was -10.1%.

For the compound `Cc1cccc(NCc2ccc(O)c3ncccc23)c1`, the inhibition is 42.5%. Regarding `Cc1ccc(S(=O)(=O)/N=C(/c2ccc(F)cc2)N2CCCC2)cc1`, the inhibition is 7.2%. In the case of `COc1cc2c(C#N)c(N3CCc4ccccc4C3)nc(N)c2c(N)n1`, the inhibition was 64.3% (active). Under `NC1=NC(=Nc2ccc(Br)cc2)c2ccccc21` stands -7.2%; under `CCOC(=O)c1ccc(CC(=O)c2ccc(O)cc2O)o1`, -14.1%. For the compound `C=CC[n+]1c(/C=C2\C=Cc3cc(C)ccc3N2CC)ccc2ccccc21`, the inhibition was 16.7%.

For `Nn1cnnc1N/N=C\c1ccc(-c2ccccc2[N+](=O)[O-])o1`, the inhibition was 82.5% (active).

Consider `CN(c1nnc(N)s1)C1CCCCC1`, for which the inhibition was -8.5%.

`CC(=O)C1=C(c2ccccc2)NC(=O)NC1c1ccc(O)c(O)c1` (stereo not given): the inhibition is 61.3% (active). As to `CCOc1ccc(C(=O)Nc2ccc(N3CCCC3)cc2)cc1`, the inhibition is -29%.

Regarding `CCNc1nc(N2CCOCC2)nc(N(c2ccccc2)c2ccccc2)n1`, the inhibition was 13%. The value for `Cc1cccnc1NCc1ccc(O)c2ncccc12` was 48.4%. As to `CCc1ccc(/C=C/c2c[nH]c3ccccc23)[n+](CC)c1`, the inhibition is 51.8% (active). Under `COCCNC(=O)c1ccc(CN2CCOCC2)cc1` stands -8.4%; under `Cn1c(SCC(=O)N2CCc3ccccc32)nnc1-c1ccc(S(=O)(=O)N2CCCC2)cc1`, 18.8%; under `CCC[n+]1c(C)sc2c(OC)ccc(OC)c21`, 3.5%. Take `COc1ccc(NS(=O)(=O)c2ccc(N3CCOCC3)c(NC(=O)c3ccccc3Cl)c2)cc1`: the inhibition is -2.5%.

Turning to `Cc1cc(C)c(C#N)c(Cl)n1`, the inhibition is 21%. On to `Cn1c(COc2ccc([N+](=O)[O-])cc2)nnc1SCC(N)=O`, for which the inhibition is -9.7%.

As for `Cc1ccc(NC(=S)Nn2cnnc2)cc1`, the inhibition was 61.8% (active). The value for `COc1cc(OC)cc(C(=O)NNC(=S)Nc2ccc(S(N)(=O)=O)cc2)c1` was -10.4%. For the compound `O=[N+]([O-])c1cc(CN2CCCC2)c2cccnc2c1O`, the inhibition is 5%.

For the origin of these results see PubChem BioAssay AID1209 (Sanford-Burnham Center for Chemical Genomics, 2008).
